Measured values from PubChem BioAssay (NCATS).
Values joined by “and” are separate entries in the source; they are usually repeats but may differ in a detail not shown here. Equal values may be shown once. Inconclusive results are not listed. A call without a number means that no potency is given here. Active and inactive are the calls of the source. Unless noted, the call rests on the fitted dose curve; in most records, active means well fitted curve in the direction sought with a large enough effect; inconclusive means small, poorly fitted or top-dose-only effect, or another doubt; inactive means no such curve, though single readings can be large; an effect the other way counts as inactive or inconclusive.

Tests used:
[1] = Cell Viability - N2a (AID 540); conditions: N2a mouse neuroblastoma cell viability; at 92.2 µM (top of the series);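 further: cells exposed to compound for 40 h at 37 °C; nearly all actives have a fitted effect of over 45% in size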
In short: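 In this qHTS cytotoxicity screen, ATP-dependent luciferase luminescence reports viable N2a cells after a 40 hr compound exposure in complete culture medium. Potencies are AC50 values from standard Hill equation fits.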

[2] = Cellular Toxicity (caspase-3) NIH 3T3 (AID 666);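 further: caspase signal read after 16 h compound exposure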
In short: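 Activity: caspase-3/7 induction, NIH 3T3 cells, 16 hr treatment at 37°C, luminescent Caspase-Glo detection; AC50 via Hill equation.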

[3] = molecular target: Cytochrome P450 3A4 (Homo sapiens) (UniProt P08684); assay: qHTS Assay for Inhibitors and Substrates of Cytochrome P450 3A4 (AID 884); further: nearly all actives have a fitted effect of over 50% in size
In short: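 Luminescent readout of luciferin produced by CYP3A4 (20 nM) dealkylation of Luciferin-PPXE, 25 uM (its KM). NADPH-driven reaction ran 60 min at RT after 10 min compound preincubation; data scaled to 57 uM ketoconazole as 100% inhibition.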

[4] = Cell Viability - LYMP2-001 (AID 921);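 further: cells exposed to compound for 24 h at 37 °C; nearly all actives have a fitted effect of over 70% in size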; further: potency means the concentration at half of the fitted maximal effect
In short: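 CellTiter-Glo luminescence (intracellular ATP) after 24 hr compound exposure at 37 C, 2500 lymphoblastoid cells/well in complete medium. AC50 fitted with standard Hill equation; tetraoctylammonium bromide positive control.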

[5] = Cell Viability - LYMP2-011 (AID 969); further: nearly all actives have a fitted effect of over 60% in size
In short: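 Cells seeded at 2500 per well rest 5 hr before compound addition, then incubate 24 hr at 37 C. CellTiter-Glo reagent is added for 30 min at room temperature before luminescence detection.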

[6] = Cell Viability - LYMP2-013 (AID 970);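 further: cells exposed to compound for 24 h at 37 °C; nearly all actives have a fitted effect of over 55% in size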
In short: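 In complete culture medium, human lymphoblastoid cells were dosed for 24 hr at 37 C, with tetraoctylammonium bromide (6.4pM to 92 uM) as positive control. Viability reflects luciferase-based ATP signal; AC50 derived from concentration-response curves.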

[7] = Cell Viability - LYMP2-017 (AID 972); further: nearly all actives have a fitted effect of over 55% in size; further: potency means the concentration at half of the fitted maximal effect
In short: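 In this qHTS format, lymphoblastoid cells in complete medium receive test compound for a day at 37 C before ATP content is quantified by luciferase luminescence. Reported AC50 figures come from standard Hill-equation curve fitting.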

[8] = Cell Viability - LYMP2-007 (AID 979);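 further: cells exposed to compound for 24 h before reading; nearly all actives have a fitted effect of over 60% in size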; further: potency means the concentration at half of the fitted maximal effect
In short: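 Measured via luciferase-based ATP quantitation: lymphoblastoid cells, 24 hr compound exposure at 37 C, AC50 from Hill fits.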

[9] = Cell Viability - LYMP2-008 (AID 980); further: nearly all actives have a fitted effect of over 60% in size; further: potency means the concentration at half of the fitted maximal effect;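 on activity change, negative = cytotoxicity: cells exposed to compound for 24 h at 37 °C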
In short: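 Measured: ATP-dependent luminescence, proportional to viable cell number, in human lymphoblastoid cells treated 24 hr with compound in complete culture medium. Values are AC50s from Hill-equation modelling of qHTS titrations.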

[10] = Cell Viability - LYMP2-010 (AID 981); further: nearly all actives have a fitted effect of over 55% in size; further: potency means the concentration at half of the fitted maximal effect
In short: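 This 24 hr viability screen uses LYMP2-010 lymphoblastoid cells, quantifies ATP via luciferase luminescence, and derives AC50 from Hill fits of qHTS concentration-response data.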

[11] = Cell Viability - LYMP2-014 (AID 983);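 further: cells exposed to compound for 24 h at 37 °C; nearly all actives have a fitted effect of over 50% in size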
In short: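 Quantitative HTS in lymphoblastoid cells: 24 hr compound exposure, then CellTiter-Glo ATP luminescence. Positive control was tetraoctylammonium bromide, 6.4pM to 92 uM.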

[12] = Cell Viability - LYMP1-002 - Assay at 24 hr (AID 993)
In short: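 Viability was judged from intracellular ATP using a luciferase read-out, following a 24-hour compound incubation at 37 C of lymphoblastoid cells seeded at 2500 per well. Concentration-response data were fitted to the Hill equation for AC50.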

[13] = molecular target: Peroxisome proliferator-activated receptor delta (Homo sapiens) (UniProt Q03181); assay: qHTS assay for small molecule agonists of peroxisome proliferator-activated receptor delta signaling (AID 588534; calls by dose curve)
In short: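 EC50 and efficacy values derive from Hill fits of a concentration series in a beta-lactamase reporter cell assay. Exposure is 18 hrs at 37 C, with CCF4 fluorescence as the readout.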

[14] = molecular target: Peroxisome proliferator-activated receptor alpha (Homo sapiens) (UniProt Q07869); assay: qHTS assay for small molecule agonists of the peroxisome proliferator-activated receptor alpha (PPARalpha) signaling pathway (AID 651778); conditions: PathHunter PPARalpha complementation, chemiluminescence, 6 h; stronger effect = higher value
In short: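 Cells plated at 2,000/well and held overnight at 37 C, 5% CO2, then compound added by pin tool for 6 hr; after PathHunter detection reagent and 60 min at room temperature, chemiluminescence from enzyme complementation was read.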

[15] = qHTS assay for small molecule antagonists of the retinoid-related orphan receptor gamma (ROR-gamma) signaling pathway - cell viability counter screen (AID 720652; active means well fitted curve in the direction sought with a large enough effect in the repeat runs; an effect the other way counts as inactive or inconclusive;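 further: CHO reporter cells with doxycycline-induced ROR-gamma expression; compound exposure lasted 16 hr before ATP read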)
In short: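 ATP-based viability readout in the ROR-gamma reporter CHO cells after 16 hr compound exposure under doxycycline induction.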

[16] = Cell Viability - Jurkat (AID 426;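 active means dose-dependent loss of cell ATP signal giving a full or clear fitted curve, ranked by lower potency value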;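 further: potency means the concentration at half of the fitted maximal effect; cells exposed to compound for 40 hours at 37 °C before ATP read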); conditions: qHTS
In short: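 Cytotoxicity was scored as loss of cellular ATP, measured by luciferase-based luminescence, in Jurkat clone E6-1 cells after 40 h compound treatment; tamoxifen and doxorubicin served as positive controls.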

[17] = Cell Viability - Hek293 (AID 427;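 active means compounds whose dose-response curve shows a full or clear partial loss of cell viability, called from curve shape rather than a numeric limit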;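 further: potency means the concentration at half of the fitted maximal effect; cells exposed to compound for 40 hours at 37 °C before reading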); conditions: qHTS
In short: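 Luminescent ATP content (CellTiter-Glo, 20 min at room temperature) was measured after a 40 hr, 37 °C compound exposure of HEK293 cells. AC50 values came from Hill-equation fits of qHTS concentration-response data normalized to DMSO and 100 uM tamoxifen.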

[18] = qHTS assay for small molecule agonists of retinoid X receptor alpha signaling (AID 588544; calls by dose curve); conditions: HEK293T RXRa-UAS-bla, beta-lactamase reporter, 18 h; 530 nm emission
[19] = molecular target: Retinoic acid receptor RXR-alpha (Homo sapiens) (UniProt P19793); assay: as above
[20] = molecular target: Nuclear receptor ROR-gamma (Homo sapiens) (UniProt P51449); assay: qHTS assay for small molecule antagonists of the retinoid-related orphan receptor gamma (ROR-gamma) signaling pathway (AID 651802); further: nearly all actives have a fitted effect of over 60% in size; further: potency means the concentration at half of the fitted maximal effect
In short: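 Doxycycline-induced reporter activity in engineered CHO cells (TET-inducible ROR, RORE-LUC) was measured by luminescence after 16hr compound exposure at 37C.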

Chain of Retinoic acid receptor RXR-alpha (Homo sapiens) (P19793 whole entry, looked up): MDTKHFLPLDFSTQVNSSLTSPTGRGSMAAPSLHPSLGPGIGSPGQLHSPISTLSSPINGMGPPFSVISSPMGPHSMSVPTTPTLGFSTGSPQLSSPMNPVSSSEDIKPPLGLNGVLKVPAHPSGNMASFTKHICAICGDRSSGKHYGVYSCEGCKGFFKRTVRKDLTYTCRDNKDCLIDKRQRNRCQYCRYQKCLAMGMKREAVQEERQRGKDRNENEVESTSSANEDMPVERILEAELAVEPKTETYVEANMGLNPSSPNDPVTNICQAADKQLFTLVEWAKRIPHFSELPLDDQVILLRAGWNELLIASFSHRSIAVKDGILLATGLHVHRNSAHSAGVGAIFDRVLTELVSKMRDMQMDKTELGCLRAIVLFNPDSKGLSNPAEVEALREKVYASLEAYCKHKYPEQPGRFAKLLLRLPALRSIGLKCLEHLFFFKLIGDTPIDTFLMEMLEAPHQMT
Chain of Peroxisome proliferator-activated receptor delta (Homo sapiens) (Q03181 whole entry, looked up): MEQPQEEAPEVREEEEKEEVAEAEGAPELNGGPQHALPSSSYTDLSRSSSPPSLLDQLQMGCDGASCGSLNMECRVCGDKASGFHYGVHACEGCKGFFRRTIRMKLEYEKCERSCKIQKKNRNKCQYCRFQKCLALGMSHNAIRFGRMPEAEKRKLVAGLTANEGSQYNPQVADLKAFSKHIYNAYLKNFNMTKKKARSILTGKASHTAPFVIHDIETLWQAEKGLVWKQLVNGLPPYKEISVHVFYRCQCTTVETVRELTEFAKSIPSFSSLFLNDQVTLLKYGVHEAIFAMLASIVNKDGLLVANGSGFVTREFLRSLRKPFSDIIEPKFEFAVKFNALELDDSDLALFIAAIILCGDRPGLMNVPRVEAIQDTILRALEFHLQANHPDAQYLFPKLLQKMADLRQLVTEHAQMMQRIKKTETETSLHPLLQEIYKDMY
Chain of Cytochrome P450 3A4 (Homo sapiens) (P08684 whole entry, looked up): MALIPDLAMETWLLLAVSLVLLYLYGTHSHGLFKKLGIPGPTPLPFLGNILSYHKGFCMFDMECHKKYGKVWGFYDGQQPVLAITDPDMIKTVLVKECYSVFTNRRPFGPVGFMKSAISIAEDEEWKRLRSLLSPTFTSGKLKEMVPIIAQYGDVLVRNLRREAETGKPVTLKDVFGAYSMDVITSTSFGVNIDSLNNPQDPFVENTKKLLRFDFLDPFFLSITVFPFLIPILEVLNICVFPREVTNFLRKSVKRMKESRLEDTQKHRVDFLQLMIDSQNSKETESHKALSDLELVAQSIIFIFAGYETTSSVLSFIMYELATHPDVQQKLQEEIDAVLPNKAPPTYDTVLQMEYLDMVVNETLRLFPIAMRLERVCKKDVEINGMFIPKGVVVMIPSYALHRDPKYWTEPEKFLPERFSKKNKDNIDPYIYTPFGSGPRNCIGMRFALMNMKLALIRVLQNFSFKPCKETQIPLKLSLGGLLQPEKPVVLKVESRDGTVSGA
Chain of Peroxisome proliferator-activated receptor alpha (Homo sapiens) (Q07869 whole entry, looked up): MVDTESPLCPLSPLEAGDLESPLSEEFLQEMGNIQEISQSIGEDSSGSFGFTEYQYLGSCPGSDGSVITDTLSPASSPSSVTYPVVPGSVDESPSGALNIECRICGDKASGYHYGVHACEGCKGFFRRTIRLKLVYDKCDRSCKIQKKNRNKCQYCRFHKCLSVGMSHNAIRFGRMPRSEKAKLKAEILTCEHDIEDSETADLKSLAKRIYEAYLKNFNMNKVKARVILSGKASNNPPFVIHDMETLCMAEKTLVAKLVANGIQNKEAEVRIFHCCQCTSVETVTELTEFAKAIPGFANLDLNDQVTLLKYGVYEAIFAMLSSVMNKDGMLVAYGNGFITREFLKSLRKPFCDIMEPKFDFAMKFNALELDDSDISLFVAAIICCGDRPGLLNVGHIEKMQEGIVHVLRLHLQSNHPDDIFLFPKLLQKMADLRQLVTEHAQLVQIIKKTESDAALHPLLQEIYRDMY
Chain of Nuclear receptor ROR-gamma (Homo sapiens) (P51449 whole entry, looked up): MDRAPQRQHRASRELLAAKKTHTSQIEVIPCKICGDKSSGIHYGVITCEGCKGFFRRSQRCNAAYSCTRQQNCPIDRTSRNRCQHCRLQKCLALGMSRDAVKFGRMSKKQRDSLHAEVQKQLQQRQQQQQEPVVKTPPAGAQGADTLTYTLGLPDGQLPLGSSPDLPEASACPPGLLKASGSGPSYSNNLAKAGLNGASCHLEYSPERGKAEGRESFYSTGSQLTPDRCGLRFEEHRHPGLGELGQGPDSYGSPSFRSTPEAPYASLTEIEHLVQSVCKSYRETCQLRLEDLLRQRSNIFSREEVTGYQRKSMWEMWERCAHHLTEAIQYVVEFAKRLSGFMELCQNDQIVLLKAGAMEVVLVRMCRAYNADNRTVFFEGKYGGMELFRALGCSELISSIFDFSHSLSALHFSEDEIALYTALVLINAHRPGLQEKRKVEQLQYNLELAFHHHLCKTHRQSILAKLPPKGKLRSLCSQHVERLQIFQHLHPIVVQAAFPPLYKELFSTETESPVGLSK

SMILES	activity change, negative = cytotoxicity [1]	outcome [2]	Potency [3]	Potency [4]	Potency [5]	Potency [6]	Potency [7]	Potency [8]	Potency [9]	Potency [10]	Potency [11]	Potency [12]	outcome [13]	max response [14]	Potency [15]	Potency [16]	Potency [17]	max response [18]	Potency [19]	Potency [20]
Brc1ccc(Oc2cc(Br)c(Br)cc2Br)c(Br)c1	-86.7% (active) and -80.4% (active)	inactive	inactive	inactive	inactive	inactive	inactive	inactive	inactive	inactive	inactive	inactive	inactive	8.87% (inactive) and 4.12% (inactive) and 3.75% (inactive)	inactive	–	–	–	–	–
C=CC(N)=O	1.31% (inactive) and 7.69% (inactive)	inactive	–	inactive	inactive	inactive	inactive	inactive	inactive	inactive	inactive	inactive	inactive	–	inactive	> 92 µM (inactive)	> 92 µM (inactive)	-5.65% and -3.81%	inactive	inactive
C=CC(C)=O	3.67% (inactive)	inactive	inactive	inactive	inactive	inactive	inactive	inactive	inactive	inactive	inactive	inactive	inactive	-1.26% (inactive)	inactive	> 92 µM (inactive)	> 92 µM (inactive)	-8.63%	inactive	inactive
CC(C)(C)OO	1.33% (inactive) and -10.7% (inactive)	inactive	–	inactive	inactive	inactive	inactive	inactive	inactive	inactive	inactive	inactive	inactive	-2.75% (inactive) and -4.99% (inactive)	inactive	> 92 µM (inactive)	> 92 µM (inactive)	4.87% and -13.2%	inactive	inactive
BrCCBr	-0.148% (inactive)	inactive	inactive	inactive	inactive	inactive	inactive	inactive	inactive	inactive	inactive	inactive	inactive	-2.04% (inactive) and -4.02% (inactive)	inactive	> 92 µM (inactive)	> 92 µM (inactive)	-0.875% and -18.5%	inactive	inactive
Clc1nc(Cl)nc(Cl)n1	-4.85% (inactive)	inactive	inactive	inactive	inactive	inactive	inactive	inactive	inactive	inactive	inactive	inactive	inactive	-5.93% (inactive) and -1.12% (inactive)	inactive	> 92 µM (inactive)	> 92 µM (inactive)	5.45% and -4.64%	inactive	inactive
C=C(C)C#N	1.28% (inactive)	inactive	inactive	–	inactive	inactive	–	inactive	inactive	inactive	inactive	inactive	inactive	-3.42% (inactive) and 0.836% (inactive)	inactive	> 92 µM (inactive)	> 92 µM (inactive)	5.57% and -6.47%	inactive	inactive
CC(C)(OO)c1ccccc1	3.56% (inactive)	–	inactive	39.8 µM (active)	–	–	50.1 µM (active)	31.6 µM (active)	39.8 µM (active)	25.1 µM (active)	inactive	inactive	inactive	-1.59% (inactive) and -0.102% (inactive)	–	28.3 µM (active)	> 92 µM (inactive)	21.6% and -3.11%	inactive	42.2 µM (active)
